High-throughput results (PubChem BioAssay)
IDE exosite inh: displaces the probe from the exo-site of human IDE; P14735; purified IDE, FL-6b probe fluorescence polarization; hits give low values; z-score at 20 µM; 6.3% of 17,000 active; AID 1259349;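 active = z-score of -3 or lower, meaning strong loss of probe binding signal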;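 also: His-tagged human IDE residues 42-1019 made in E. coli with 30 nM FL-6b probe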
Target sequence (P14735 42-1019 limits assumed): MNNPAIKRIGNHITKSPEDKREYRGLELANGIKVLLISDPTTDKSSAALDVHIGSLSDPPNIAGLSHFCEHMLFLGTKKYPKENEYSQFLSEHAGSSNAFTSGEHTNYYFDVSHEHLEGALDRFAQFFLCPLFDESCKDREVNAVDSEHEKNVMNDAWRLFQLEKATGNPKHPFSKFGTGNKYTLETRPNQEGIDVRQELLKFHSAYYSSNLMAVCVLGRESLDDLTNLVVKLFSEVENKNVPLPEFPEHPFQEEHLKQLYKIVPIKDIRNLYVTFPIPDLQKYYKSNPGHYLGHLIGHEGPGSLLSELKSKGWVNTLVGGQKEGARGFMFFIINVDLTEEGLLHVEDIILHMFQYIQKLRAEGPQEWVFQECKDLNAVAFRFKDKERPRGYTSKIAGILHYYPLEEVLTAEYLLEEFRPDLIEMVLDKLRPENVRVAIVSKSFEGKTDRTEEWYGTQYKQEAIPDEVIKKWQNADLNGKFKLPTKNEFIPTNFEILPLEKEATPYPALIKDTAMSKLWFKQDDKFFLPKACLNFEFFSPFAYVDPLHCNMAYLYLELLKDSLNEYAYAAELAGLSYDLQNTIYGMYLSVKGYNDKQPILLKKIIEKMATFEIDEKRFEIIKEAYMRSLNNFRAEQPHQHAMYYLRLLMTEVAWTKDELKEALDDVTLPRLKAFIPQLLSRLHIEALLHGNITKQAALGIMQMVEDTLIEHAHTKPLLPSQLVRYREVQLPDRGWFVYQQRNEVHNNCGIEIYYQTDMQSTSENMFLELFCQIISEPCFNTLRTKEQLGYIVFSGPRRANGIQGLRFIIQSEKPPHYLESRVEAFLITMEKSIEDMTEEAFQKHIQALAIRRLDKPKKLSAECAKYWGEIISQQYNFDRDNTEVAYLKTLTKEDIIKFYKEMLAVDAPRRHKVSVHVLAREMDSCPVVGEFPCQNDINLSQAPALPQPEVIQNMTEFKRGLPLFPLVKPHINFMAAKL
The depositor's hits bear a star. Many of the other results were omitted from the sample, so hits are more common in it than they were.

For Cc1cccc(S(=O)(=O)N2CCCCN3[C@H](C2)[C@H](c2ccc(C#CC4CC4)cc2)[C@@H]3CO)c1 the results were IDE exosite inh 2.3.
For CCCC#Cc1ccc([C@@H]2[C@@H](CO)N3CCCCN(CC4CCOCC4)C[C@@H]23)cc1 the results were IDE exosite inh -1.2.
`O=C(NC[C@@H]1N[C@@H](CO)[C@@H]1c1ccc(-c2ccccc2F)cc1)c1ccccn1` gave IDE exosite inh -4.5*.
`O=C1CN(S(=O)(=O)c2ccccc2)C[C@@H]2[C@H](c3ccc(C#CCc4ccccc4)cc3)[C@H](CO)N12` gave IDE exosite inh -0.67.
For COc1ccc(NC(=O)N2[C@@H]3CNC[C@H]2C3c2ccc(-c3cccc(C(=O)N(C)C)c3)cc2)cc1 (stereo partly drawn) the results were IDE exosite inh 0.85.
Screening COc1ccc(C[C@@H]2CCn3cc(nn3)COC[C@@H](c3ccccc3)NC2=O)cc1 returned IDE exosite inh 0.4.
CCCNC(=O)N1[C@@H]2CNC[C@H]1C2c1ccc(-c2cccnc2)cc1 (stereo partly drawn) was read as IDE exosite inh 1.6.
`Cn1cnc(S(=O)(=O)N2CCCCN3[C@H](C2)[C@H](c2ccc(-c4ccccc4F)cc2)[C@@H]3CO)c1` gave IDE exosite inh 1.3.
`O=C(Nc1cccc(F)c1)N1CC(=O)N2[C@H](C1)[C@@H](c1ccc(-c3ccc(F)cc3)cc1)[C@@H]2CO` gave IDE exosite inh 1.3.
`COc1cc(CN2CC3(CN(C(=O)Nc4c(C)noc4C)C3)c3c([nH]c4cc(OC)ccc34)[C@H]2CO)cc(OC)c1` gave IDE exosite inh 0.21.
For O=C(C1CCC1)N1CC(=O)N2[C@H](CO)[C@@H](c3ccc(C#Cc4cccc(F)c4)cc3)[C@H]2C1 the results were IDE exosite inh -6.9*.
`CCC(=O)N1C[C@@H](O)COC[C@H]2O[C@H](CC(=O)NC)CC[C@@H]21` gave IDE exosite inh 0.74.
For COc1ccccc1-c1ccc([C@@H]2[C@H](CO)N3CCCCN(Cc4ccncc4)C[C@@H]23)cc1 the results were IDE exosite inh -8.9*.
For O=C(C[C@@H]1C[C@H]2c3cc(NS(=O)(=O)c4ccc(F)cc4)ccc3O[C@H]2[C@@H](CO)O1)NCc1cccnc1 the results were IDE exosite inh -0.06.
`C[C@H]1CN([C@@H](C)CO)C(=O)c2ccccc2-c2ccccc2CO[C@H]1CN(C)C(=O)[C@H]1CCCN1C` gave IDE exosite inh -0.63.
For CCCC#Cc1ccc([C@@H]2[C@@H](CO)N3C(=O)CN(C(=O)Cc4cccnc4)C[C@@H]23)cc1 the results were IDE exosite inh -1.6.
For OC[C@H]1[C@H](c2ccc(-c3ccccc3F)cc2)[C@@H]2CN(Cc3cccnc3)CCCCN12 the results were IDE exosite inh 2.6.
COc1cccc(C#Cc2ccc([C@H]3[C@@H](C#N)N(C(=O)c4ccccn4)[C@@H]3CO)cc2)c1 was read as IDE exosite inh -1.1.
For COCC#Cc1ccc([C@@H]2[C@@H](CO)N3C(=O)CN(C(=O)Nc4ccccc4F)C[C@@H]23)cc1 the results were IDE exosite inh 1.3.
Screening N#C[C@H]1[C@@H](c2ccc(C#Cc3ccccc3F)cc2)[C@@H](CO)N1C(=O)C1CC1 returned IDE exosite inh -3.4*.
`CN1C(=O)c2cc(NC(=O)C3CCOCC3)ccc2OC[C@H]2O[C@H](CC(=O)NCc3ccccc3F)CC[C@H]21` gave IDE exosite inh -0.18.
`O=C(Nc1ccccc1)N1CC(=O)N2[C@H](C1)[C@H](c1ccc(C#Cc3cccnc3)cc1)[C@@H]2CO` gave IDE exosite inh 0.89.
`COc1ccccc1S(=O)(=O)N(C)C[C@H]1OCc2ccccc2-c2ccccc2C(=O)N([C@H](C)CO)C[C@H]1C` gave IDE exosite inh 1.7.
Screening CCN(C[C@@H]1[C@@H](c2ccccc2)[C@H](CO)N1CC1CC1)C(C)=O returned IDE exosite inh 2.4.
Screening O=C(Cc1cccnc1)N1CC(=O)N2[C@H](CO)[C@H](c3ccc(-c4cccc(F)c4)cc3)[C@@H]2C1 returned IDE exosite inh -0.91.
`C[C@H](NC(=O)C[C@@H]1CC[C@H]2[C@@H](COc3ccc(NC(=O)C4CCOCC4)cc3C(=O)N2C)O1)c1ccccc1` gave IDE exosite inh -0.77.
For COc1ccc(-c2ccc([C@H]3[C@H](CO)N4C(=O)CN(Cc5ccc(F)cc5)C[C@@H]34)cc2)cc1 the results were IDE exosite inh 2.1.
OC[C@H]1[C@@H](c2ccc(-c3ccc(F)cc3)cc2)[C@H]2CN(CCC(F)(F)F)CCCCN21 was read as IDE exosite inh 1.7.
`O=C(c1ccc(F)cc1)N1CC(=O)N2[C@H](C1)[C@H](c1ccc(C#CC3CCCCC3)cc1)[C@@H]2CO` gave IDE exosite inh 1.1.
`COc1cccc(S(=O)(=O)N2CCCCN3[C@H](CO)[C@H](c4ccc(-c5ccccc5)cc4)[C@@H]3C2)c1` gave IDE exosite inh 0.53.
Screening COc1ccccc1-c1ccc([C@H]2[C@H](C#N)N(C(=O)C3CC3)[C@H]2CO)cc1 returned IDE exosite inh -10*.
`CN(C)C(=O)c1ccc(-c2ccc([C@@H]3[C@@H](CO)N4C(=O)CN(C(=O)C5CCC5)C[C@H]34)cc2)cc1` gave IDE exosite inh -0.31.
For Cc1ccccc1-c1ccc([C@@H]2[C@@H](CO)N3C(=O)CN(C(=O)c4ccncc4)C[C@@H]23)cc1 the results were IDE exosite inh -3.5*.
N#C[C@@H]1[C@H](c2ccccc2-c2ccccc2)[C@@H](CO)N1C(=O)Cc1cccnc1 was read as IDE exosite inh 1.6.
CN(C)CC(=O)N1CCCCN2[C@H](C1)[C@@H](c1ccc(/C=C/c3ccccc3)cc1)[C@@H]2CO was read as IDE exosite inh -5.9*.
For CN1C(=O)c2cc(NC(=O)c3cnccn3)ccc2OC[C@@H]2O[C@H](CC(=O)N[C@H]3CCN(Cc4ccccc4)C3)CC[C@H]21 the results were IDE exosite inh -0.92.
Fc1cccc(-c2ccc(C3[C@@H]4CN(Cc5cccnc5)C[C@H]3N4)cc2)c1 (stereo partly drawn) was read as IDE exosite inh 1.4.
`O=C(c1cccnc1)N1CC(=O)N2[C@H](C1)[C@@H](c1ccc(/C=C/c3ccccc3)cc1)[C@@H]2CO` gave IDE exosite inh -7.7*.
O=C(Nc1ccc2c(c1)OCO2)N1[C@@H]2CNC[C@H]1C2c1ccc(/C=C/c2ccccc2)cc1 (stereo partly drawn) was read as IDE exosite inh -1.5.
O=C(c1cccnc1)N1CC(=O)N2[C@H](C1)[C@H](c1ccc(-c3ccc(F)cc3)cc1)[C@@H]2CO was read as IDE exosite inh -1.1.
`O=C(NCC1CCCCC1)[C@H]1[C@H](CO)[C@H]2Cn3c(ccc(-c4ccc(F)cc4)c3=O)[C@@H]1N2` gave IDE exosite inh 2.5.
Screening COC(=O)C[C@@H]1C[C@H]2c3cc(NC(=O)c4ccc5c(c4)OCO5)ccc3O[C@H]2[C@@H](CO)O1 returned IDE exosite inh -0.27.
Screening CCC(=O)N1CCCCN2[C@@H](CO)[C@H](c3ccc(C#Cc4cccnc4)cc3)[C@@H]2C1 returned IDE exosite inh -5.4*.
Screening C[C@@H](O)C#Cc1ccc([C@H]2[C@H]3CN(C(=O)c4cccc(F)c4)CCCCN3[C@H]2CO)cc1 returned IDE exosite inh 2.3.
For C[C@H](CO)N1C[C@H](C)[C@H](CN(C)S(=O)(=O)c2cccs2)Oc2ccc(NC(=O)Nc3cccc4ccccc34)cc2C1=O the results were IDE exosite inh -1.2.
COc1ccc(-c2ccc([C@H]3[C@@H](CO)N4CCCCN(S(=O)(=O)c5cccs5)C[C@H]34)cc2)cc1 was read as IDE exosite inh 1.3.
COc1ccccc1NC(=O)N1CC[C@@H]2[C@H]1c1cc(C#Cc3cccc(F)c3)ccc1N(C)[C@@H]2CO was read as IDE exosite inh 0.71.
